Reference: PubChem BioAssay (Tox21)
Values without a mark were called inactive. Records with an inconclusive call do not appear. Where a call stands in place of a potency, no number is given. Calls of active or inactive are those of the source. Unless noted, the call rests on the fitted dose curve.

Legend:
[1] = Nuclear factor erythroid 2-related factor 2/antioxidant responsive element (Nrf2/ARE) small molecule agonists: qHTS cell viability counter screen in human keratinocytes (AID 1919968; active means well fitted curve in the direction sought with a large enough effect in the repeat runs; an effect the other way counts as inactive or inconclusive; further: nearly all actives have a fitted effect of over 55% in size)
Procedure, shortened: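 CellTiter-Fluor fluorescence, read 1 h after reagent, gave viability in the same wells as the ARE-luciferase assay. KeratinoSens cells (1,500/well) had 23 h compound exposure at 37 C/5% CO2 following 5 h plating.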

[2] = Nuclear factor erythroid 2-related factor 2/antioxidant responsive element (Nrf2/ARE) small molecule agonists: luciferase reporter gene qHTS assay in human keratinocytes (AID 1919969); further: nearly all actives have a fitted effect of over 35% in size; further: potency means the concentration at half of the fitted maximal effect
[3] = molecular target: Gonadotropin-releasing hormone receptor (Homo sapiens) (UniProt P30968); assay: Human gonadotropin-releasing hormone receptor (GnRHR) small molecule agonists, calcium flux assay in GnRHR-HEK293 cells (AID 1920063); further: nearly all actives have a fitted effect of over 35% in size
Procedure, shortened: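 Agonist mode: compounds at 15 concentrations, in triplicate, went onto calcium dye-loaded GnRHR-HEK293 cells. Intracellular calcium was then followed as 480/540 nm fluorescence at 1 s intervals over 3 min.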

[4] = molecular target: KiSS-1 receptor (Homo sapiens) (UniProt Q969F8); assay: Human kisspeptin (KISS1R) small molecule agonists, calcium flux assay in KISS1R-HEK293 cells (AID 1920064; active means well fitted curve in the direction sought with a large enough effect in the repeat runs; an effect the other way counts as inactive or inconclusive)
Procedure, shortened: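 Agonist mode: intracellular calcium rise tracked at 1 s intervals over 3 min (480/540 nm) immediately after compound addition to dye-loaded KISS1R-HEK293 stable cells. Each compound tested at 15 concentrations in triplicate.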

[5] = G protein-coupled receptor (GPCR) small molecule agonists, calcium flux assay: HEK293 wild type cell line counter screen (AID 1920065)
Procedure, shortened: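 Calcium flux counter screen: compound added in agonist mode at 15 concentrations in triplicate to dye-loaded parental HEK293 cells. Fluorescence (480/540) read kinetically for 3 min; ATP served as positive control.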

[6] = p53 small molecule agonists, cell-based qHTS assay with human liver microsomes (AID 1963577)
Procedure, shortened: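 p53RE-bla reporter cells were pre-incubated 5 h at 37 C, then treated with compounds plus human liver microsomes (0.5 mg/mL final) and NADPH (0.5 mg/mL final) for 16 h at 37 C. Beta-lactamase activity was read by LiveBLAzer fluorescence after 2 h at room temperature.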

[7] = p53 small molecule agonists, cell-based qHTS assay with human liver microsomes: qHTS cell viability counter screen (AID 1963579); further: nearly all actives have a fitted effect of over 45% in size
Procedure, shortened: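 p53RE-bla cells (4,000/well) were pre-incubated 5 h at 37 C, then given compounds in DMSO plus human liver microsomes (0.5 mg/mL final) and NADPH (0.5 mg/mL final) for 16 h at 37 C. Viability was read by CellTiter-Glo luminescence.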

[8] = p53 small molecule agonists, cell-based qHTS assay with rat liver microsomes: qHTS cell viability counter screen (AID 1963580); further: nearly all actives have a fitted effect of over 45% in size
Procedure, shortened: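 After the beta-lactamase ratio was read, CellTiter-Glo was added to the same wells and luminescence measured at 30 min; cells had been treated 16 h at 37 C with compounds, rat liver microsomes and NADPH (0.5 mg/mL final each).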

[9] = p53 small molecule agonists, cell-based qHTS assay: qHTS cell viability counter screen (AID 1963581); further: nearly all actives have a fitted effect of over 45% in size
Procedure, shortened: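 Counter screen read by CellTiter-Glo luminescence (ATP content, 30 min at room temperature), run in the same wells as the beta-lactamase reporter read. HCT-116 p53RE-bla cells saw compounds for 16 h at 37 C.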

[10] = p53 small molecule agonists, cell-based qHTS assay (AID 1963582; active means well fitted activation curve with a large enough effect in the signal ratio in the repeat runs, not every such curve was filed as active; the % refers to the signal ratio)
Procedure, shortened: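 Read-out is beta-lactamase FRET fluorescence after 2 h at room temperature with LiveBLAzer B/G substrate. p53 response element-bla cells were treated 16 h at 37 C with compounds in DMSO, added 5 h after seeding.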

[11] = molecular target: 5-hydroxytryptamine receptor 2A (Homo sapiens) (UniProt P28223); assay: 5-hydroxytryptamine receptor 2A (HTR2A) small molecule antagonists, cell-based qHTS assay (AID 1963586); further: nearly all actives have a fitted effect of over 45% in size
Procedure, shortened: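 CHO cells stably expressing human HTR2A were plated for 18 h at 37 C, then loaded with calcium dye for 1 h. Compounds were preincubated 5 min at room temperature before DOI (4 nM solution) was added. Kinetic fluorescence was read for 3 min.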

[12] = molecular target: 5-hydroxytryptamine receptor 2A (Homo sapiens) (UniProt P28223); assay: 5-hydroxytryptamine receptor 2A (HTR2A) small molecule agonists, cell-based qHTS assay (AID 1963587); further: nearly all actives have a fitted effect of over 30% in size
Procedure, shortened: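 CHO cells stably expressing human HTR2A, plated 18 h, loaded with calcium dye 1 h at 37 C. Agonist mode: compounds added and intracellular calcium fluorescence recorded kinetically for 2 min at 1 sec intervals.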

[13] = molecular target: Muscarinic acetylcholine receptor M1 (Homo sapiens) (UniProt P11229); assay: Cholinergic receptor muscarinic 1 (CHRM1) small molecule antagonists, cell-based qHTS assay (AID 1963588); further: nearly all actives have a fitted effect of over 40% in size
Procedure, shortened: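 Compounds were tested at 15 concentrations in three independent runs. Dye-loaded CHRM1-CHO cells were exposed 5 min at room temperature before stimulation by acetylcholine added at 50nM. Intracellular calcium was read kinetically on FDSS for 3 min.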

[14] = molecular target: Muscarinic acetylcholine receptor M1 (Homo sapiens) (UniProt P11229); assay: Cholinergic receptor muscarinic 1 (CHRM1) small molecule agonists, cell-based qHTS assay (AID 1963589); further: nearly all actives have a fitted effect of over 35% in size
Procedure, shortened: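 Agonist-mode calcium-flux screen: compounds at 15 concentrations, three independent runs, were pin-transferred onto dye-loaded human CHRM1-CHO cells. Fluorescence was then recorded kinetically every second over minutes.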

[15] = cAMP Responsive Elements (CRE) small molecule antagonists, cell-based qHTS assay (AID 1963591; active means well fitted inhibition curve with a large enough effect in the signal ratio in the repeat runs, not every such curve was filed as active; the % refers to the signal ratio)
Procedure, shortened: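 Antagonist mode: compounds are added alongside the adenylyl cyclase activator NKH477 (0.25 uM final) to CRE-bla HEK293T cells for 3 h. LiveBLAzer FRET substrate, 2 h at room temperature, reports bla expression.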

[16] = molecular target: Beta-2 adrenergic receptor (Homo sapiens) (UniProt P07550); assay: Adrenergic beta2 receptor (ADRB2) small molecule antagonists, cell-based qHTS assay (AID 1963592); further: series mostly up to about 92 µM; nearly all actives have a fitted effect of over 50% in size
Procedure, shortened: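 Assay format: CHO-ADRB2 cells, 18-20hr seeding at 37C/5% CO2, then compound plus 1nM isoproterenol agonist mix for 0.5hr RT. Homogeneous time-resolved fluorescence cAMP detection after 1hr, expressed as 665/615 nm ratio.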

[17] = molecular target: D(2) dopamine receptor (Homo sapiens) (UniProt P14416); assay: Dopamine D2 receptor (DRD2) small molecule agonists, cell-based qHTS assay (AID 1963594); further: nearly all actives have a fitted effect of over 35% in size
Procedure, shortened: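 HEK293 cells stably expressing human DRD2, pre-treated with PDE inhibitor Ro20-1724 (0.1 mM final) and compound 10 min at room temperature, then stimulated with NKH477 (200nM […]) for 30 min. cAMP read by HTRF (665/620 nm).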

[18] = molecular target: D(2) dopamine receptor (Homo sapiens) (UniProt P14416); assay: Dopamine D2 receptor (DRD2) small molecule antagonists, cell-based qHTS assay (AID 1963595; active means well fitted inhibition curve with a large enough effect in the signal ratio in the repeat runs, with a control signal flat; the % refers to the signal ratio)
Procedure, shortened: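 Human DRD2 antagonist qHTS measuring cAMP by HTRF. The cells are exposed to compound for 10 min, then to NKH477 (200 nM) and quinpirole (12 nM) for 30 min at RT, with Ro20-1724 (0.1 mM) present throughout.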

[19] = cAMP Responsive Elements (CRE) small molecule agonists, cell-based qHTS assay (AID 1963590)
Procedure, shortened: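 Agonist mode: compound added to CRE-bla HEK 293T cells (2,000/well, 18 h after plating) for 3 h at 37 C/5% CO2. Reporter activity detected via FRET beta-lactamase substrate, 2 h room-temperature loading.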

[20] = p53 small molecule agonists, cell-based qHTS assay with rat liver microsomes (AID 1963578)
Procedure, shortened: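 p53RE-bla cells were exposed to compounds together with rat liver microsomes (0.5 mg/mL final) and NADPH (0.5 mg/mL final) for 16 h at 37 C, then read by LiveBLAzer beta-lactamase fluorescence after 2 h at room temperature.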

5-hydroxytryptamine receptor 2A (Homo sapiens), sequence (P28223 whole entry, looked up): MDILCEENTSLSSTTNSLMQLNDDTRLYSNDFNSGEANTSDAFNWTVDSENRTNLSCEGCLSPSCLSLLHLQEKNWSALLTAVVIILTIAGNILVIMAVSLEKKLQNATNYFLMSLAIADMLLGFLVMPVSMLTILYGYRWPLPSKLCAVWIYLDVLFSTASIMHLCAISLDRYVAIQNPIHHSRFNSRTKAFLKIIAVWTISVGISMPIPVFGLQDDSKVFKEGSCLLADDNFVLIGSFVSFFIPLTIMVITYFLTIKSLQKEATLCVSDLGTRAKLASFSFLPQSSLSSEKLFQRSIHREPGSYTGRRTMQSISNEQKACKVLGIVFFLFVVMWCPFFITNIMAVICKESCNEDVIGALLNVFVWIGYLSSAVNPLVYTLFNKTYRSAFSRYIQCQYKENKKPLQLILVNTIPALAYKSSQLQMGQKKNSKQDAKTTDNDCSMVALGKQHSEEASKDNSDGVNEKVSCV
Beta-2 adrenergic receptor (Homo sapiens), sequence (P07550 whole entry, looked up): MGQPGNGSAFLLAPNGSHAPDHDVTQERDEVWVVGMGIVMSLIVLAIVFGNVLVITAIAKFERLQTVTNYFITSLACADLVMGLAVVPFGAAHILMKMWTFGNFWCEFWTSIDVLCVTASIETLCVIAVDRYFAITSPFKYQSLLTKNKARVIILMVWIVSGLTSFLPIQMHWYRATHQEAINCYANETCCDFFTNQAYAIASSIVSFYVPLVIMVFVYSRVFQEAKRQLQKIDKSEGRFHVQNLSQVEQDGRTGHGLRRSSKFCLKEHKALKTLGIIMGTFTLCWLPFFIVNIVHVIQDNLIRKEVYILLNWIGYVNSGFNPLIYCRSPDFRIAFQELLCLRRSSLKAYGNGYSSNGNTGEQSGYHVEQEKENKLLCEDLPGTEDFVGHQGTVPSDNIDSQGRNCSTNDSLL
KiSS-1 receptor (Homo sapiens), sequence (Q969F8 whole entry, looked up): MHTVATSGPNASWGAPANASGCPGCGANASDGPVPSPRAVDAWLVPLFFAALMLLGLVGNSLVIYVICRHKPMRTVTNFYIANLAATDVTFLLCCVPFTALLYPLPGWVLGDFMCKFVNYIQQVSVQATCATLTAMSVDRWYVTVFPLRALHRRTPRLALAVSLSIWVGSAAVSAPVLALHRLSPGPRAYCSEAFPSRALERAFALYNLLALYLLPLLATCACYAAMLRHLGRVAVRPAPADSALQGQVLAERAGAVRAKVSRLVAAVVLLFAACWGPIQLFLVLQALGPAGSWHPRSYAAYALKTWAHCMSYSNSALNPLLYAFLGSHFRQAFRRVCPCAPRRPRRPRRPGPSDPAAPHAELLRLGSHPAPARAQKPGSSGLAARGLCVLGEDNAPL
Muscarinic acetylcholine receptor M1 (Homo sapiens), sequence (P11229 whole entry, looked up): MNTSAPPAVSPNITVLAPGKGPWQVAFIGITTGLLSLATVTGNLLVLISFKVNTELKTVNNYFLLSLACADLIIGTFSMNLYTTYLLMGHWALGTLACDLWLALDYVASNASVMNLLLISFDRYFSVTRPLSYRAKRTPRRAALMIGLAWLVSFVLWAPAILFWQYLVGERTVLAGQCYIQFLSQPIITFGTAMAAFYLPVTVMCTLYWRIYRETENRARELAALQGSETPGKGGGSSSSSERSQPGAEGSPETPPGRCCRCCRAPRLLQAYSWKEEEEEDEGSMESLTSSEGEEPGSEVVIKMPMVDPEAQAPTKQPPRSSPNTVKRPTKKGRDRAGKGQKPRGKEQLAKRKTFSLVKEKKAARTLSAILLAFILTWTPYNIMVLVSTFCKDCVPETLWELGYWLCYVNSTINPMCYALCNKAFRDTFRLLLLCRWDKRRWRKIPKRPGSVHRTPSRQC
D(2) dopamine receptor (Homo sapiens), sequence (P14416 whole entry, looked up): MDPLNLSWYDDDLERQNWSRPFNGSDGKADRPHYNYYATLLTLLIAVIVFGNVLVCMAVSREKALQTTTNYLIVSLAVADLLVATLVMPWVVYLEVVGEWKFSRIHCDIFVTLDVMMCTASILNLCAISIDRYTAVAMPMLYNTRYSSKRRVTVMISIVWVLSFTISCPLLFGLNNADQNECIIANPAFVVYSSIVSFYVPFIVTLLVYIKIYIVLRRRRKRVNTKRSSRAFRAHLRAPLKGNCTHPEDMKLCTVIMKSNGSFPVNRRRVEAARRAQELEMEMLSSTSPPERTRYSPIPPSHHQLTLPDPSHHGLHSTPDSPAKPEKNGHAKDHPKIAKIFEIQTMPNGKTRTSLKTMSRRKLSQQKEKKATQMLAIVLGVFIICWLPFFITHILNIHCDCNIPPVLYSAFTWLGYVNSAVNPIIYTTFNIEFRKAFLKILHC
Gonadotropin-releasing hormone receptor (Homo sapiens), sequence (P30968 whole entry, looked up): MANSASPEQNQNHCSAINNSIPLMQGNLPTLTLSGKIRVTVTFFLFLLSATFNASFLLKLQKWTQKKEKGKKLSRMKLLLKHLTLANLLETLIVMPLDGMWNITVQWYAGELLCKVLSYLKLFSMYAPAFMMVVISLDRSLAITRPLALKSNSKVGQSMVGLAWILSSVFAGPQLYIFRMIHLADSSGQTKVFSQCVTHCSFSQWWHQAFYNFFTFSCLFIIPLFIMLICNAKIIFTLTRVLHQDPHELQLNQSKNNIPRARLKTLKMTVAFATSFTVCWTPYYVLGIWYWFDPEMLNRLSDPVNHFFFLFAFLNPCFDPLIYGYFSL

Row | SMILES | Potency [1] | Potency [2] | Potency [3] | outcome [4] | outcome [5] | Potency [6] | Potency [7] | Potency [8] | Potency [9] | Potency [10] | Potency [11] | Potency [12] | Potency [13] | Potency [14] | Potency [15] | Potency [16] | Potency [17] | Potency [18] | Potency [19] | Potency [20]
1 | CO/N=C(\C(=O)O)c1csc(NC(=O)CCl)n1 | inactive | inactive | inactive | inactive | inactive | inactive | inactive | inactive | inactive | inactive | inactive | inactive | inactive | inactive | inactive | inactive | inactive | inactive |  | 
2 | COC(=O)c1ccc(I)cc1S(=O)(=O)NC(=O)Nc1nc(C)nc(OC)n1 | inactive | inactive | inactive | inactive | inactive | inactive | inactive | inactive | inactive | inactive | inactive | inactive | inactive | inactive |  | inactive | inactive | inactive | inactive | 
3 | CC(C)=CC(=O)O | inactive | inactive | inactive | inactive | inactive | inactive |  |  | inactive | inactive | inactive | inactive | inactive | inactive |  | inactive | inactive | inactive | inactive | inactive
4 | CC(C)NCC(O)c1ccc2ccccc2c1 (stereo not given) | inactive | inactive | inactive | inactive | inactive | inactive | inactive | inactive | inactive | inactive | inactive |  | inactive | inactive | inactive |  |  | inactive | inactive | 
5 | CO[Si](C)(OC)c1ccccc1 | inactive | inactive | inactive | inactive | inactive | inactive | inactive | inactive | inactive | inactive | inactive | inactive | inactive |  |  | inactive | inactive | inactive | inactive | 
6 | CCOC(=O)COc1ccc(C)cc1 | inactive | inactive | inactive | inactive | inactive | inactive | inactive | inactive | inactive | inactive |  | inactive | inactive | inactive |  | inactive | inactive |  |  | 
7 | CCCCCCCCCC#N | inactive | 68.2 µM (active) | inactive | inactive | inactive | inactive |  |  | inactive | inactive |  | inactive | inactive |  |  | inactive | inactive | inactive |  | inactive
